Sm TGR inh – blocks Schistosoma mansoni thioredoxin glutathione reductase; Q962Y6; purified TGR, DTNB reduction, TNB absorbance 405 nm; Potency, µM (highest dose often 114 µM), most hits filed as inhibitors; actives 3% (n = 360,000); AID 485364; further: nearly all actives have a fitted effect of over 60% in size
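Kinetic colorimetric format: TGR-catalysed, NADPH-driven DTNB reduction monitored via TNB absorbance. Enzyme dispensed at 20 nM; compound exposure 15 min at room temperature before reaction start.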
Pf growth 96h – inhibits malaria parasite growth, 96 h; P. falciparum luciferase reporter growth, 96 h; Potency, µM (doses to about 28.7 µM), usual class: inhibitors; actives 6.9% (n = 320,000)
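Compounds incubated with erythrocytes infected by luciferase-expressing P. falciparum (2% hematocrit, 0.05% parasitemia final) for 96 hours, 37 C in 5% CO2. Growth inhibition scored as decreased luciferase luminescence.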
Pf growth 48h – inhibits P. falciparum growth in the first generation, 48 h | P. falciparum luciferase growth in erythrocytes, 48 h | Potency, µM (doses to about 28.7 µM), hits mostly inhibitors | actives 5.9% (n = 310,000)
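Firefly luciferase activity from engineered P. falciparum reports growth; inhibitors lower the luminescent signal. Cultures contained 2% hematocrit erythrocytes at 0.1% final parasitemia.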
SARS PLP yeast – SARS-CoV PLP inhibition in yeast; S. cerevisiae expressing SARS-CoV PLpro, growth rescue; Potency, µM (series often up to 32.9 µM), most hits filed as activators; actives 0.19% (n = 330,000); AID 485353; calls by dose curve; further: nearly all actives have a fitted effect of over 55% in size
Each line names hits and unclear results; the compound was inactive in the other large screens. In the library only some 12% were active in any assay of this set; here they are far more common. Unless noted, the call rests on the fitted dose curve; in most records, active means well fitted curve in the direction sought with a large enough effect; inconclusive means small, poorly fitted or top-dose-only effect, or another doubt; inactive means no such curve, though single readings can be large; an effect the other way counts as inactive or inconclusive.

O=C(CC1C(=O)NCCN1Cc1cccc(C(F)(F)F)c1)NCCc1cnccn1 (centres undefined)	Pf growth 96h 2.08µM
COc1ccc(CNCCC(c2ccc(OC(C)C)cc2)c2ccccc2OC)cc1OC (centres undefined)	Pf growth 96h inconclusive, Pf growth 48h 13µM
CCN(CC)c1ccc(NC(=O)COc2ccccc2C)cc1S(=O)(=O)Nc1ccccc1OC	Pf growth 96h inconclusive, Pf growth 48h 9.3µM
Cc1ccc(-c2c3c(=O)n(C)c(=O)n(C)c3cn2Cc2ccccn2)cc1	Sm TGR inh 35µM (no result: Pf growth 96h)
CCc1ccccc1N(C)C(=O)C1CCCN(c2ncnc3c2nc2n3CCCCC2)C1 (centres undefined)	none (no result: Pf growth 96h, Pf growth 48h, SARS PLP yeast)
Nc1nc(SCc2ccc([N+](=O)[O-])cc2)nc2nc3c(cc12)CCCC3	Pf growth 96h 1.47µM, Pf growth 48h inconclusive
Cc1cccc(C)c1NC(=O)COC(=O)CCc1c[nH]c2ccccc12	Pf growth 96h 6.6µM, Pf growth 48h 3.7µM
COc1cc(NS(=O)(=O)c2ccc(NC(=S)NC(=O)c3cccs3)cc2)nc(OC)n1	Sm TGR inh 22µM
COc1ccc(/C=C/C(=O)Oc2ccc(C)cc2)cc1	Pf growth 96h inconclusive
CCCCCC(=O)Nc1cccc(C2=NOC3(C2)C[C@H](C(N)=O)N(C(=O)CC#N)C3)c1 (some centres undefined)	none
N#Cc1cc(Sc2ccccn2)c([N+](=O)[O-])cc1C#N	Sm TGR inh 35µM, Pf growth 48h 3.7µM
O=C(O)CSc1nnc(CSc2nc3ccccc3s2)n1-c1ccccc1	none
COC(=O)CSc1nc2c(c(-c3ccco3)c1C#N)CCCC2	Sm TGR inh 3.16µM, Pf growth 48h 1.85µM (no result: Pf growth 96h)
COc1ccc(-c2nc(CSCC(=O)NC3CCN(Cc4ccccc4)CC3)c(C)o2)cc1OC	Pf growth 96h 10.4µM, Pf growth 48h inconclusive
O=C1C(Cc2cccc([N+](=O)[O-])c2)S/C(=N/N=C/c2ccco2)N1c1ccccc1 (centres undefined)	none
CSCCC(NC(=O)c1ccco1)C(=O)N1CCN(C(c2ccccc2)c2ccccc2)CC1 (centres undefined)	Pf growth 96h 2.1µM, Pf growth 48h 8.3µM
Cc1ccc(-c2noc(C3CCCN(C(=O)c4ccccc4Br)C3)n2)o1 (centres undefined)	Sm TGR inh inconclusive, Pf growth 48h inconclusive
CCN(c1ccccc1)S(=O)(=O)c1ccc2[nH]cc(C(=O)NCCOC)c(=O)c2c1	Pf growth 48h inconclusive
CN1C(=O)NC(=O)/C(=C/c2ccc([N+](=O)[O-])o2)C1=O	Sm TGR inh 5.01µM
Cc1cc2nc(-c3ccc(SCC(=O)Nc4ccc5c(c4)OCCO5)nc3)[nH]c2cc1C	Pf growth 96h 2.94µM, Pf growth 48h inconclusive
COc1cc(OC)c(NC(=O)Cn2c(=O)cc(C(F)(F)F)c3c(C)nn(C)c32)cc1Cl	none (no result: Pf growth 96h, Pf growth 48h, SARS PLP yeast)
CCCc1cnc(N2CCN(C(=O)c3ccc(OC)cc3)CC2)nc1	Pf growth 96h inconclusive, Pf growth 48h inconclusive
CCN(CCCNC(=O)CN(C)S(=O)(=O)c1cccc2nsnc12)c1cccc(C)c1	Pf growth 96h 8.3µM, Pf growth 48h inconclusive
COc1ccccc1/C=C/C(=O)NC(=S)N(C)C1CCCCC1	Pf growth 48h inconclusive
Cc1cc(C)cc(OCC(=O)N2N=C(C(F)(F)F)CC2(O)C(C)(C)C)c1 (centres undefined)	Sm TGR inh 50.1µM, Pf growth 96h inconclusive, Pf growth 48h inconclusive
CCOC(=O)Cn1c(=O)n(-c2ccccc2OC)c2nc(-c3ccccc3C)nc(C(N)=O)c21	none (no result: Pf growth 96h, Pf growth 48h, SARS PLP yeast)
COc1ccc(C(=O)N2CCC(C(=O)c3ccc(F)cc3)CC2)cc1	SARS PLP yeast inconclusive
COc1ccc(C(=O)NCCNc2ccccc2[N+](=O)[O-])cc1	none (no result: Sm TGR inh)
CCOC(=O)[C@H]1[C@H]2COc3ccc(Cl)cc3[C@@H]2N2C(=O)c3ccccc3NC(=O)[C@@]12C	Pf growth 96h inconclusive, Pf growth 48h inconclusive
O=C(CSCc1nc2cccnc2n1C1CCCCC1)NCc1cccc(Br)c1	none (no result: Pf growth 96h, Pf growth 48h, SARS PLP yeast)
COCCn1c(SCC(=O)NC2CC2)nnc1-c1ccco1	none
Nc1ccc(N=Nc2ccccc2)c(N)n1	none
CC1Cc2nc(SCC(=O)Nc3ccc4c(c3)OCO4)n(-c3ccc(F)cc3)c(=O)c2S1 (centres undefined)	Pf growth 96h 3.7µM, Pf growth 48h 1.7µM
COCCCNCCCOc1ccc(C(C)(C)c2ccccc2)cc1	Pf growth 48h inconclusive
O=C(COc1ccc(-c2nnco2)cc1)N1CCOCC1	none (no result: Sm TGR inh, Pf growth 96h, Pf growth 48h)
O=C(c1c(F)cccc1F)N1CCCC(c2nc(-c3cccs3)no2)C1 (centres undefined)	Pf growth 96h 8.28µM
O=Cc1cn(-c2ccccc2)nc1-c1cc2ccccc2oc1=O	none (no result: Pf growth 96h)
CCCCCNc1nc2sc3c(c2c(=O)n1-c1cccc(Cl)c1)CCN(C)C3	Pf growth 96h 0.17µM, Pf growth 48h 1.5µM
O=C1CCCN1c1ccc(N2CCCC2=O)cc1	Pf growth 96h 2.08µM
O=C1CCSc2ccc(Cl)cc2N1Cc1ccccc1	none
